Sampled rows, rich in hits. Any-hit rate of the full collection: about 1.9%.
eIF4E-4G inh: eIF4E–eIF4G protein interaction inhibitors, primary screen, biochemical, uHTS, TR-FRET, eIF4GI fragment. inhibition, % at 21.7 µM. 220,000 compounds, 0.37% hits. Eukaryotic translation initiation factor 4E (Mus musculus) + Eukaryotic translation …. TR-FRET eIF4E-eIF4GI(517-606) binding, 2 h;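 active means inhibition above about 30%, limit read from the data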;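 further: 0% = full FRET control wells and 100% = background wells lacking eIF4GI fragment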
Target sequence (P63073 whole entry, looked up, the tested form may be a part): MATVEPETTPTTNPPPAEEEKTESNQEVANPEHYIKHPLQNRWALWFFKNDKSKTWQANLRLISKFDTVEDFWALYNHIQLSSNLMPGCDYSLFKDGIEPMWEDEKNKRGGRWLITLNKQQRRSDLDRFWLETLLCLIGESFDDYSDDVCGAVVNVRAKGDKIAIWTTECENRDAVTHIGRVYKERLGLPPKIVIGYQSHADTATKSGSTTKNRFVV
Target sequence (Q04637 whole entry, looked up, the tested form may be a part): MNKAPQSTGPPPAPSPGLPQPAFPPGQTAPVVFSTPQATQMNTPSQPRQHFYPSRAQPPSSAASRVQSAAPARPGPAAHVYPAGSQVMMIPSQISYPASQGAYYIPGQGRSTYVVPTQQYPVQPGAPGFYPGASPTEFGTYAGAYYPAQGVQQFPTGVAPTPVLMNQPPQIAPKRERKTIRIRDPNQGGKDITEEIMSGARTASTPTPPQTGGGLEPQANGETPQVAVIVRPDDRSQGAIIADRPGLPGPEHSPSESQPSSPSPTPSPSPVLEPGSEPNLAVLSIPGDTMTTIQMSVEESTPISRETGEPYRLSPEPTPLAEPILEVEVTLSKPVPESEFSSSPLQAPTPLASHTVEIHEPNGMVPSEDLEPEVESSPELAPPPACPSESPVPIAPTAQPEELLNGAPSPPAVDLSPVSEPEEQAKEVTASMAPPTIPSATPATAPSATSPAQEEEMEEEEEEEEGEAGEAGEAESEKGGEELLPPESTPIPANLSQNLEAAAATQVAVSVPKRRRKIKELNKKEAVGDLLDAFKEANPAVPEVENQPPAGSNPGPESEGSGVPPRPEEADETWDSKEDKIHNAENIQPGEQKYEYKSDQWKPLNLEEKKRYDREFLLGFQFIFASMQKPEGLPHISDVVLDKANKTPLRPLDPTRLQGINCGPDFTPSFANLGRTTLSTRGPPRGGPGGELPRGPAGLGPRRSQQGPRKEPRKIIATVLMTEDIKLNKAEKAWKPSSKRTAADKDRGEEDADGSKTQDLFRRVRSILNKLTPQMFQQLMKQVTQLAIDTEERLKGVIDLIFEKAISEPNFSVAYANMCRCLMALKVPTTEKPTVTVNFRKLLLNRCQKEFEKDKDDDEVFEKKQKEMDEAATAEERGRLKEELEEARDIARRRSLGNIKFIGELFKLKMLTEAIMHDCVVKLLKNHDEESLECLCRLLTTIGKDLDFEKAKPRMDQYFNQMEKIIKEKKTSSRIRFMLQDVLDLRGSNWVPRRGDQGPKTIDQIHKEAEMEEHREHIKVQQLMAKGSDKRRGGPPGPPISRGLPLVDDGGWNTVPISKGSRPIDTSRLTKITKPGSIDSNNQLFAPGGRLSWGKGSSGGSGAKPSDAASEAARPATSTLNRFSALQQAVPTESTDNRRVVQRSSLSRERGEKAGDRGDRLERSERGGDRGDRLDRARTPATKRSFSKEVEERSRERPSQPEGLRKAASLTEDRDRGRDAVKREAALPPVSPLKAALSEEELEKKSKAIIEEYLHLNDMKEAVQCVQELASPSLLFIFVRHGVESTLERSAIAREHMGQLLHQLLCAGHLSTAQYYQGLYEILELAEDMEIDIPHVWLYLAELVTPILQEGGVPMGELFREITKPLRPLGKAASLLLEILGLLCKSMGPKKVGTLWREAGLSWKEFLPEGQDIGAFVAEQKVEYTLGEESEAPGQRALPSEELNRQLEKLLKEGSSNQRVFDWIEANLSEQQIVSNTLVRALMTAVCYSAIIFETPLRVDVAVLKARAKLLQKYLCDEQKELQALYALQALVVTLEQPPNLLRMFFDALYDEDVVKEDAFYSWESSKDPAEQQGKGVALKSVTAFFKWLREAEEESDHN
eIF4H FP inh: human eIF4H binding inhibitors, primary screen, translation initiation inhibitor project, biochemical, uHTS, fluorescence polarization. AID 2012, 2009. eIF4H fluorescence polarization binding assay. 290,000 compounds, 0.94% hits. inhibition, % at 35 µM. Eukaryotic translation initiation factor 4H (Homo sapiens), Q15056;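 further: calls also rest on retests at 20 µM and on dose response follow-up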
14-3-3 Bad inh: inhibitors of 14-3-3 zeta/Bad binding, primary screen, biochemical, TR-FRET, bovine 14-3-3 zeta | 14-3-3 protein zeta/delta (Bos taurus), P63103 | TR-FRET 14-3-3zeta/Dy647-pBad peptide displacement, 1 h | inhibition, % at 21.7 µM | 220,000 compounds, 0.71% hits | AID 781, 2007;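 active means inhibition above about 70%, limit read from the data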;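 further: 0% = full 14-3-3 plus peptide FRET controls and 100% = background without 14-3-3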
PABP1 MLLE inh: inhibitors of PABP1 MLLE–PAM2 peptide binding, primary screen, biochemical, fluorescence polarization, FITC-PAM2, GST-MLLE | Polyadenylate-binding protein 1 (Homo sapiens), P11940 | inhibition, % at 20 µM | 360,000 compounds, 0.36% hits; in the data active means inhibition above about 35%, passing the limit was not always enough;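 further: plate controls were DMSO wells with GST-MLLE for no effect and wells lacking GST-MLLE protein for full effect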
PABP FP inh: PABP poly(A) RNA binding inhibitors, primary screen, biochemical, fluorescence polarization, uHTS | calls only at 35 µM | 290,000 compounds, 1% hits;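 further: calls also rest on retests at 20 µM and on dose response follow-up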
An asterisk follows results filed as active; i = inactive; ? = inconclusive; / = not tested or not shown; + = active, no number. Unless noted, how the calls were made is not given here.

SMILES	eIF4E-4G inh	eIF4H FP inh	14-3-3 Bad inh	PABP1 MLLE inh	PABP FP inh
c1ccc(Nc2ncnc3c2oc2ccccc23)cc1	3	-7	71*	-3	i
O=C1C=CC(=Nc2ccc(F)cc2)O1	/	/	/	40*	/
CCN1C(=O)/C(=C/c2ccc(OC)c(OC)c2)N=C1SCC(=O)NCc1ccco1	1	12	3	38*	i
COc1ccccc1CNC(=O)C(=O)NCC1CCCN1S(=O)(=O)c1cccs1 (centres undefined)	/	/	/	-2	/
Cc1cccc(C)c1NC(=O)CS(=O)CC(=O)NCCCc1ccccc1 (centres undefined)	-2	92*	-5	9	+
CCN1C/C(=C/c2sccc2C)c2nc3ccccc3c(C(=O)O)c2C1	-16	72*	5	17	+
Fc1ccc(N=c2ssnc2Cl)c(F)c1	51*	-6	41	15	i
O=C(Nc1ccc2c(c1)OCO2)c1cnn2c(C(F)(F)F)cc(-c3ccco3)nc12	0	-6	-11	1	i
O=C(Nc1ccc(Br)cc1)c1ccccc1CC[N+](=O)[O-]	1	-9	-10	5	i
Cc1occc1C(=O)N/N=C/c1ccccc1[N+](=O)[O-]	2	5	8	1	i
Cc1c(C(=O)N2CCNCC2)oc2ccccc12	/	1	/	6	i
COc1cc([N+](=O)[O-])ccc1-c1ccc(/C=N/NC(=O)c2ccccc2O)o1	9	10	89*	/	i
Cc1ccc2nc(-c3ccc(NC(=S)NC4CC(C)(C)NC(C)(C)C4)cc3)sc2c1	21	0	93*	3	i
CCOc1ccc(NC(=O)CN(C)C(=O)CSC(C)C(=O)Nc2cc(C)on2)cc1OCC (centres undefined)	/	35	/	-5	+
CCC1(C)NC(=O)N(CC(=O)Nc2sc3c(c2C(=O)OC)CCCCC3)C1=O (centres undefined)	-4	-7	4	19	i
Cc1ccc(-c2nc3c(c(=O)[nH]c(=O)n3Cc3ccccc3)n2C)s1	11	16	53	/	i
O=c1c2cc3c(=O)n(-c4ccccc4O)c(=O)c3cc2c(=O)n1-c1ccccc1O	-5	29	-10	7	i
c1ccc2c(c1)CCN(c1nc3ccccc3n3cnnc13)C2	8	7	0	-9	i
[O-][n+]1c(/C=C/c2ccccc2)ccc2ccccc21	/	19	/	3	i
O=C1N/C(=C/c2ccco2)C(=O)N1Cc1ccccc1F	10	96*	3	7	+
CC1OC(OCC2OC(Oc3c(-c4ccc(O)cc4)oc4cc(O)cc(O)c4c3=O)C(O)C(O)C2O)C(O)C(O)C1O (centres undefined)	6	?	35	13	?
Cc1cc(/C=C2/C(=O)NN(c3ccccc3)C2=O)c(C)n1-c1cccc(O)c1	3	62*	-10	-7	i
Cc1ccc(Nc2nnc(SCC(=O)NCCN3C(=O)CSC3=O)s2)cc1C	5	-3	-3	-83	+
O=C1/C(=C/Nc2ccc3c(c2)OCO3)CCc2ccccc21	3	2	-3	-113	i
Cc1ccc2cc3c(N)c(C(=O)Nc4c(C)[nH]c(=O)[nH]c4=O)sc3nc2c1	-4	5	-9	-1	+
SMILES	eIF4E-4G inh	eIF4H FP inh	14-3-3 Bad inh	PABP1 MLLE inh	PABP FP inh
COc1cc2c(cc1OC)CN(C(=O)CN1CCN(S(=O)(=O)c3ccccc3Br)CC1)CC2	/	9	/	-6	i
Cc1c(O)cc2c(c1O)C(=O)CC(c1ccc(O)cc1)O2 (centres undefined)	10	95*	37	-4	+
C=C(C)C(=O)NC1=NN(c2ccccc2)C(=O)C1	4	10	-2	15	i
CC1(C)CC(=O)C=C(Nc2ccccc2N)C1	/	-9	/	4	i
Cc1cc2cc(CN3C(=O)c4ccccc4C3=O)ccc2n1C	-2	94	-9	48*	i
O=C(COC(=O)c1ccccc1SCC(=O)N1CCCC1)NCc1ccccc1	/	/	/	10	/
Cc1nn(CCC(N)=O)c2nc(-c3cccs3)cc(C(F)(F)F)c12	-3	4	-9	-7	i
COCCn1c(SCC(=O)Nc2ccccc2OC)nc2ccccc2c1=O	/	6	/	-10	i

From PubChem
